Reference: PubChem BioAssay AID493210 (National Center for Advancing Translational Sciences (NCATS), 2011)
Some of the results follow. Activity calls are given as the source filed them. The call rests on the fitted dose curve.

Target: Aldehyde dehydrogenase 1A1 (Homo sapiens) (UniProt P00352)
Test: Inhibitors of Aldehyde Dehydrogenase 1 (ALDH1A1): Followup Confirmation and Counterscreen
Conditions: purified ALDH1A1, NADH fluorescence, propionaldehyde/NAD+
Description: Aldehyde dehydrogenase 1 (ALDH1A1) catalyzes the NAD+ dependent oxidation of a variety of endogenous and exogenous aldehydes to the corresponding carboxylic acids. The enzyme is the critical step in the metabolic activation of retinoic acid, which plays essential roles as nuclear receptor ligand. […] See [1] through for more information on ALDH1A1. Inhibition of ALDH1A1 activity was screened by utilizing propionaldehyde as an electron donor and NAD+ as an electron acceptor/cofactor. An increase in the fluorescence intensity due to conversion of NAD+ to NADH was used to measure the enzyme activity. See [5] for screening methodology used. References: [1] Manzer R, Qamar L, Estey T, Pappa A, Petersen DR, Vasiliou V. Molecular cloning and baculovirus expression of the rabbit corneal aldehyde dehydrogenase (ALDH1A1) cDNA. DNA Cell Biol. 2003 May;22(5):329-38. Collard F, Vertommen D, Fortpied J, Duester G, Van Schaftingen E. Identification of 3-deoxyglucosone dehydrogenase as aldehyde dehydrogenase 1A1 (retinaldehyde dehydrogenase 1). Biochimie. 2007 Mar;89(3):369-73. Ziouzenkova O, Orasanu G, Sharlach M, Akiyama TE, Berger JP, Viereck J, Hamilton JA, Tang G, Dolnikowski GG, Vogel S, Duester G, Plutzky J. Retinaldehyde represses adipogenesis and diet-induced obesity. Nat Med. 2007 Jun;13(6):695-702. Molotkov A, Duester G. Genetic evidence that retinaldehyde dehydrogenase Raldh1 (Aldh1a1) functions downstream of alcohol dehydrogenase Adh1 in metabolism of retinol to retinoic acid. J Biol Chem. 2003 Sep 19;278(38):36085-90. […] Quantitative high-throughput screening: a titration-based approach that efficiently identifies biological activities in large chemical libraries. […]
Buffer: 100 mM Hepes pH 7.5, 0.01% Tween 20. […] The plates were immediately transferred to and read twice on ViewLux High-throughput CCD imager (Perkin-Elmer) 20 minutes apart using 360 nm excitation and 450 nm emission fluorescence protocol. The fluorescence intensity difference between the second and the first time points was used to compute reaction progress.

Sequence of Aldehyde dehydrogenase 1A1 (Homo sapiens) (P00352 whole entry, looked up): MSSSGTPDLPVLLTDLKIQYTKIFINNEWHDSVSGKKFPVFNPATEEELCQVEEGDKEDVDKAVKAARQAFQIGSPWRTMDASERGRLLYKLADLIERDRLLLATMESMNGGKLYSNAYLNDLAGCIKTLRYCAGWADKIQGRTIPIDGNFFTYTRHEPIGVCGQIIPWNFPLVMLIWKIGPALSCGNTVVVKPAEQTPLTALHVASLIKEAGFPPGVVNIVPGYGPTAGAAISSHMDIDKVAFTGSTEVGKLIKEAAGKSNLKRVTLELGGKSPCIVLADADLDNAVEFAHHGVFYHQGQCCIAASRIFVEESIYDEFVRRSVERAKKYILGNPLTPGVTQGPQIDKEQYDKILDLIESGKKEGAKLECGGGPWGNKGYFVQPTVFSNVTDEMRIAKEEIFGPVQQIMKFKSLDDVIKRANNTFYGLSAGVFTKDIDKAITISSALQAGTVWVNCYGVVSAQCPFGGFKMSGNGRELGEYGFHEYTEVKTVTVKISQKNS

Compound	Potency
Cc1cccc2c1N(CC(=O)OC(C)C)C(=O)C2=O	0.0224 µM (active)
CC1CCCN(C(=O)c2ccc3c(c2)C(=O)N(CCC2=CCCCC2)C3=O)C1 (stereo not drawn)	1.26 µM (active)
O=C(CN(Cc1ccccc1)C(=O)c1ccc2c(c1)OCCO2)NCc1ccc2c(c1)OCO2	0.398 µM (active)
